Source: PubChem
TDP1 cell CPT – growth inhibition of DT40 Tdp1-/-;hTDP1 cells with camptothecin (screen for TDP1 inhibitors) | chicken DT40 Tdp1-/-;hTDP1 cells + 20 nM CPT, ATP luminescence, 48 h | Potency, µM (doses to about 46.2 µM), for the others: top-dose activity change, negative = growth inhibition, actives largely listed as inhibitors | 12% of 420,000 active | AID 686979; also: nearly all actives have a fitted effect of over 55% in size
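Cell growth measured by CellTiter-Glo luminescence after a minimum 48 h, 37 C compound exposure with 20 nM CPT in Tdp1-knockout DT40 cells stably expressing hTDP1, seeded 400/well; qHTS titration format.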
GCN5L2 inh – GCN5L2 (KAT2A) acetyltransferase inhibition. GCN5L2 HAT assay, ThioGlo1 CoA-SH fluorescence. Potency, µM (doses to about 58.9 µM), without a hit: top-dose activity change, negative = inhibition, usual class: inhibitors. 0.21% of 390,000 active
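GCN5L2 (20nM final) in 50mM HEPES, 0.1mM EDTA pH 7.5, 0.01% Tween-20 was preincubated 15 min at room temperature with compound, then given ThioGlo1 (50uM), H3(1-25) peptide (75uM) and acetyl-CoA (70uM); CoA-thiol fluorescence (Ex340/Em540) was read at 0 and 20 min.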
VDR inh – inhibitors of human vitamin D receptor; Potency, µM, without a hit: max response, negative = inhibition, actives largely listed as inhibitors; VDR-SRC2-3 peptide fluorescence polarization, 2 h; 0.93% of 400,000 active; P11473; AID 504847
Target sequence (P11473 whole entry, looked up): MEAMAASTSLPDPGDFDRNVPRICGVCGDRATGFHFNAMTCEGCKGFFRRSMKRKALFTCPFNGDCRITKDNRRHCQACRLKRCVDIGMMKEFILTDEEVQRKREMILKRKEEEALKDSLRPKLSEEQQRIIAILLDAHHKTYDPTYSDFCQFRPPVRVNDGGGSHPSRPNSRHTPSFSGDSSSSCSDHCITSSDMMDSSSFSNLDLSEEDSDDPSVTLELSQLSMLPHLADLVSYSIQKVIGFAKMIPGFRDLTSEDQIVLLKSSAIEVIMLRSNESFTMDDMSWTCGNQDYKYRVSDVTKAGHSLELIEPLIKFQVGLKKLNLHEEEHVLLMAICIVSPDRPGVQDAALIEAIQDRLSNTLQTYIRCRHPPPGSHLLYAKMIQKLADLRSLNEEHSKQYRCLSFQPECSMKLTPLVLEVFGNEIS
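Compounds are added to VDR with labelled SRC2-3 coactivator peptide and held 2 h at room temperature. Inhibition of the VDR–peptide interaction is then read as a change in fluorescence polarization.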
DT40 TDP1 no CPT – qHTS for Inhibitors of human tyrosyl-DNA phosphodiesterase 1 (TDP1): qHTS in cells in absence of CPT | 15% of 420,000 active | DT40 Tdp1-/- hTDP1 cells, no CPT, ATP luminescence, 48 h | AID 686978, 2013 | Potency, µM (doses to about 46.2 µM), without a hit: at the top dose activity change, negative = growth inhibition, hits mostly inhibitors; also: nearly all actives have a fitted effect of over 55% in size
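DT40 Tdp1-/-;hTDP1 cells, no CPT (DMSO vehicle only), 400 cells/well; compounds pin-transferred; ≥48 hr, 37 °C; CellTiter-Glo 30 min RT dark, luminescence read.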
PLK1 PBD block – inhibitors of human PLK1 polo-box domain binding. P53350. Plk1 PBD binding of FITC phosphopeptide, fluorescence polarization. Potency, µM, inactives show max response, negative = inhibition, hits mostly inhibitors. 2.8% of 360,000 active; also: series mostly up to about 57 µM; nearly all actives have a fitted effect of over 65% in size
TDP1 block – inhibitors of human tyrosyl-DNA phosphodiesterase TDP1; Q9NUW8; recombinant TDP1, AlphaScreen DNA substrate cleavage; Potency, µM (titrated, usually from 130 µM), without a hit: top-dose activity change, negative = inhibition, hits mostly inhibitors; 0.28% of 350,000 active; AID 485290; also: nearly all actives have a fitted effect of over 40% in size
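Signal: AlphaScreen proximity between streptavidin donor and anti-FITC acceptor beads on intact substrate. Reaction: Tdp1 1 nM, substrate 15 nM final, 5 min RT after 15 min compound preincubation.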
* marks the source's active call; other numbers are inactive results; [ ] = remark or other dose. A selection: hits, their analogues and other compounds. The true share with any hit is near 18%. Calls follow the shape of the dose curve; as a rule, active = well fitted curve in the direction sought with a large enough effect; inconclusive = small, poorly fitted or top-dose-only effect, or another doubt; inactive = no such curve, though single readings can be large; an effect the other way counts as inactive or inconclusive. % is scaled to controls: 0 for no effect and ±100 for the full control effect; potency is read from the fitted curve at half-maximal effect.

`N=c1n(Cc2ccccc2)c2ccccc2n1CC(O)COc1ccc(Cl)cc1Cl` (stereo not given) gave TDP1 cell CPT 20.6µM*, GCN5L2 inh -1.2%, VDR inh 6.1%, DT40 TDP1 no CPT 7.31µM*, PLK1 PBD block inconclusive and TDP1 block 4.8%.
`CCOc1ccc(CC(=O)N2CCN=C2SCc2ccc([N+](=O)[O-])cc2)cc1` gave TDP1 cell CPT inconclusive, GCN5L2 inh -2.6%, VDR inh 14.6%, DT40 TDP1 no CPT 29.1µM*, PLK1 PBD block -4.9% and TDP1 block 5.4%.
`Cc1c(C)n(C)c2ccc(C(=O)NCCCN3CCOCC3)cc12` gave TDP1 cell CPT -2.3%, GCN5L2 inh -5.9%, VDR inh -18.2%, DT40 TDP1 no CPT 14.4%, PLK1 PBD block -9.0% and TDP1 block 7.9%.
CC(=O)Nc1cc(-c2ccccc2N(C)C)cn2c(-c3cccc(C(F)(F)F)c3)cnc12 was read as TDP1 cell CPT inconclusive, DT40 TDP1 no CPT inconclusive and PLK1 PBD block -8.1%.
Cc1ccc(CNC(=O)c2ccc3nc(N4CCCCC4)sc3c2)cc1 was read as TDP1 cell CPT -25.0%, GCN5L2 inh 0.3%, VDR inh -7.8%, DT40 TDP1 no CPT -19.4% and TDP1 block 0.0%.
`c1ccc(-c2sc3ccccc3c2-c2ccc(OCCN3CCOCC3)cc2)cc1` gave TDP1 cell CPT -27.7%, GCN5L2 inh -8.5%, VDR inh 6.4%, DT40 TDP1 no CPT inconclusive, PLK1 PBD block 1.3% and TDP1 block 5.0%.
COc1ccc(CCNC(=O)CSC2=Nc3ccccc3C3=NC(CCC(=O)NCc4ccccc4)C(=O)N23)cc1OC (stereo not given) was read as TDP1 cell CPT -22.5%, GCN5L2 inh -3.7%, VDR inh 19.2%, DT40 TDP1 no CPT 2.0% and TDP1 block 5.4%.
Screening CCN(CC)C(=O)c1cc([N+](=O)[O-])cc2c1-c1ccc([N+](=O)[O-])cc1C2=C(C#N)C#N returned TDP1 cell CPT 0.651µM*, GCN5L2 inh inconclusive, VDR inh 25.1µM*, DT40 TDP1 no CPT 16.4µM*, PLK1 PBD block 9.47µM* and TDP1 block 8.2%.
`Fc1ccc(Nc2ncncc2-c2ccccc2C(F)(F)F)cc1` gave TDP1 cell CPT inconclusive, GCN5L2 inh -9.9%, VDR inh inconclusive and DT40 TDP1 no CPT inconclusive.
`Cc1ccc(-c2cn3c(n2)sc2cc(C(=O)N4CCCCC4)ccc23)cc1` gave TDP1 cell CPT -79.4%, GCN5L2 inh -14.4%, VDR inh -5.0%, DT40 TDP1 no CPT 16.4µM* and TDP1 block -1.3%.
For CS(=O)(=O)c1cccc(NC(=O)C2CC2)c1 the results were TDP1 cell CPT -10.9%, GCN5L2 inh 19.2%, VDR inh -17.6%, DT40 TDP1 no CPT -0.2%, PLK1 PBD block -7.1% and TDP1 block -0.6%.
`CC1(Cc2cc(Cl)ccc2C(F)(F)F)C(=O)Nc2cc(C(F)(F)F)ccc21` (stereo not given) gave TDP1 cell CPT 23.1µM*, DT40 TDP1 no CPT 14.6µM* and PLK1 PBD block 2.0%.
Screening Cc1cc2cc(C=O)c(Cl)nc2cc1C returned TDP1 cell CPT inconclusive, GCN5L2 inh -1.8%, VDR inh -4.4%, DT40 TDP1 no CPT 18.4µM*, PLK1 PBD block -9.1% and TDP1 block 5.2%.
`Cc1nnc(N2CCCC(C(=O)NCc3ccccc3F)C2)c2nn(-c3ccc(Cl)cc3)c(C)c12` (stereo not given) gave TDP1 cell CPT inconclusive, GCN5L2 inh 1.3%, VDR inh 8.0%, DT40 TDP1 no CPT inconclusive and TDP1 block 11.3%.
`CCC1CCCCN1C(=O)CSc1n[nH]c(-c2ccccc2Cl)n1` (stereo not given) gave TDP1 cell CPT inconclusive, GCN5L2 inh -8.1%, VDR inh 11.4%, DT40 TDP1 no CPT inconclusive and TDP1 block 5.4%.
Screening COc1ccccc1NC(=O)c1ccc(COc2ccccc2OC)o1 returned TDP1 cell CPT -15.9%, GCN5L2 inh -4.2%, VDR inh 5.0%, DT40 TDP1 no CPT -23.8%, PLK1 PBD block -3.4% and TDP1 block 5.4%.
CC(COc1ccccc1)NN (stereo not given) was read as TDP1 cell CPT -3.8% and DT40 TDP1 no CPT -6.0%.
Screening Cn1ncc2c(NNC(=O)c3ccc(Cl)cc3Cl)ncnc21 returned TDP1 cell CPT -5.7%, GCN5L2 inh -0.7%, VDR inh -3.6%, DT40 TDP1 no CPT inconclusive, PLK1 PBD block -15.2% and TDP1 block 8.0%.
`O=C(Nc1ccc(S(=O)(=O)N2CCOCC2)cc1)C1CCN(S(=O)(=O)c2ccccc2)CC1` gave TDP1 cell CPT inconclusive, GCN5L2 inh -10.4%, VDR inh -6.2%, DT40 TDP1 no CPT 16.4µM*, PLK1 PBD block -5.2% and TDP1 block 3.9%.
CCC(C)[C@H](NC(=O)c1cc2cc(Cl)ccc2n1C)C(=O)N1CCC(C(=O)O)CC1 (stereo not given in full) was read as TDP1 cell CPT 0.5%, GCN5L2 inh -1.3%, VDR inh 22.0%, DT40 TDP1 no CPT -6.6% and PLK1 PBD block -0.7%.
Screening O=C(CSc1nnc(CNC(=O)c2cccs2)o1)Nc1cccc(Cl)c1 returned TDP1 cell CPT -22.6%, GCN5L2 inh -2.5%, VDR inh 1.7%, DT40 TDP1 no CPT 12.3%, PLK1 PBD block -6.8% and TDP1 block 1.0%.
Nc1nc(-c2ccc(Cl)cc2)nn1C(=O)c1cccs1 was read as TDP1 cell CPT inconclusive, GCN5L2 inh -8.8%, VDR inh 17.0%, DT40 TDP1 no CPT -3.8%, PLK1 PBD block 7.2% and TDP1 block 0.0%.
Cc1cc(N2CCCCC2)nc2ccc(NC(=O)/C=C/c3ccccc3OC(C)C)cc12 was read as TDP1 cell CPT 7.31µM*, GCN5L2 inh -21.4%, VDR inh -19.7%, DT40 TDP1 no CPT 10.3µM* and TDP1 block 5.9%.
`CN(C)c1ccnc2sc3c(SCc4ccc(Cl)cc4)ncnc3c12` gave TDP1 cell CPT 16.4µM*, GCN5L2 inh -1.0%, VDR inh 14.2%, DT40 TDP1 no CPT 13µM*, PLK1 PBD block 0.6% and TDP1 block 2.8%.
For COc1ccc(N2CCN(C(=O)C(C)n3c(=O)cc(C(F)(F)F)c4c(C)nn(C)c43)CC2)cc1 (stereo not given) the results were TDP1 cell CPT 11.6µM*, GCN5L2 inh -9.5%, VDR inh 6.2%, DT40 TDP1 no CPT 11.6µM* and TDP1 block 5.8%.
For CCCCNc1c(-c2ccc(OC)c(SC(C)CC)c2)nc2cnccn12 (stereo not given) the results were TDP1 cell CPT inconclusive, VDR inh -10.4%, DT40 TDP1 no CPT 25.9µM* and PLK1 PBD block 1.7%.
